# Experimental data from the supplement of paper PMC10849652.
# Of roughly 8,800 targets only a part is listed; those with a hit were picked by preference. About 0.5% of all pairs of compound and target were hits. A number with no mark means an inactive call.
# Assays:
# Experiment in all cases: log2 fold change, soluble protein after heating vs DMSO (PISA); higher = thermal stabilisation; K562 lysate, 10 uM; active = over 0.2 and 3.5 SD of the protein, either way, in both replicates (recomputed)
# erlotinib = compound: C#Cc1cccc(Nc2ncnc3cc(OCCOC)c(OCCOC)cc23)c1 [erlotinib]
# In short: (§1)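 Thermal stability, expressed as log-two fold change relative to solvent controls, is given from duplicates. Crude K562 extract in PBS pH 7.4 with 1 mM MgCl2, at 1 mg/mL protein, was treated with 10 μM compound for 30 min and heated in aliquots for 3 min across 48°C-58°C. After pooling, adjustment to 0.5% NP-40 at 4°C and centrifugation at 21,000xg for 90 min, supernatant protein was measured by TMTpro 16plex LC-MS/MS with channel sums equalised.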
# [1] = compound: C/C(=N\NC(=O)C1=CC(=CC=C1)S(=O)(=O)N2CCOCC2)/C3=C(C=CC(=C3)Cl)O
# In short: as §1
# [2] = compound: C1=CC(=CC=C1C2=NC3=C(N2)C=C(C=C3)C(=O)N)OC4=CC=C(C=C4)Cl
# In short: as §1
# [3] = compound: C1=CC2=C(C=CC(=C2)/C=C\3/C(=O)NC(=NCC4=CC=CS4)S3)N=C1
# In short: as §1
# [4] = compound: C1=CC=C(C=C1)C2=NC(=C(N2)C3=CC=NC=C3)C4=CC(=C(C=C4)Cl)O
# In short: as §1
# [5] = compound: C1=CC=C2C(=C1)C3=NNC4=CC=CC(=C43)C2=O
# In short: as §1
# [6] = compound: C1CCN(C1)C(=O)NC2=CC=CC(=C2)NC3=NC=C(C(=N3)NCCC4=CN=CN4)Br
# In short: as §1
# [7] = compound: C1CN(CCC1(CC2=CC=C(C=C2)Cl)N)C3=NC=NC4=C3C=CN4
# In short: as §1
# IRAK-1-4 Inhibitor I = compound: C1COCCN1CCN2C3=CC=CC=C3N=C2NC(=O)C4=CC(=CC=C4)[N+](=O)[O-] [IRAK-1-4 Inhibitor I]
# In short: as §1
# [8] = compound: CC(=O)c1cnc2ccc(-c3cc(Cl)c(O)c(Cl)c3)nc2c1N[C@H]1CC[C@H](CN(C)C)CC1
# In short: as §1
# ralimetinib = compound: CC(C)(C)Cn1c(N)nc2ccc(-c3[nH]c(C(C)(C)C)nc3-c3ccc(F)cc3)nc21 [ralimetinib]
# In short: as §1
# [9] = compound: CC(C)(O)CC(=O)NCCn1ccc2ncnc(Nc3ccc(Oc4cccc(C(F)(F)F)c4)c(Cl)c3)c21
# In short: as §1
# [10] = compound: CC(C)C1=C2N=C(C=C(N2N=C1)NCC3=CC=CC=C3)NCCCCCCN
# In short: as §1
# [11] = compound: CC1=C(C(CC(=O)N1)C2=CC=C(C=C2)C(F)(F)F)C(=O)NC3=C(C=C4C(=C3)C=NN4)F
# In short: as §1
# [12] = compound: CC1=C(C2=C(C=C1)C(=O)C3=CC=CC=C3N2CCCN)C
# In short: as §1
# [13] = compound: CC1=C(C=C(C=C1)NC(=O)C2=CC(=CC=C2)N(C)C)NC(=O)C3=CC=C(C=C3)O
# In short: as §1
# [14] = compound: CC1=CC=C(C=C1)SC2=C3C=C(SC3=CN=C2)C(=O)N
# In short: as §1
# [15] = compound: C1=CC2=NC=CN=C2C=C1/C=C/3\C(=O)NC(=O)S3
# In short: as §1
# ibrutinib = compound: C=CC(=O)N1CCC[C@@H](n2nc(-c3ccc(Oc4ccccc4)cc3)c3c(N)ncnc32)C1 [ibrutinib]
# In short: as §1
# [16] = compound: CC1=C(C=C(C=C1)NC(=O)C2=CC(=CC=C2)C(C)(C)C#N)NC3=CC4=C(C=C3)N=CN(C4=O)C
# In short: as §1
# Chain of UniProt P62328 (P62328 whole entry, looked up): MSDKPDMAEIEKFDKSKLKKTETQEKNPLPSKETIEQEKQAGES
# Chain of UniProt Q9H6P5 (Q9H6P5 whole entry, looked up): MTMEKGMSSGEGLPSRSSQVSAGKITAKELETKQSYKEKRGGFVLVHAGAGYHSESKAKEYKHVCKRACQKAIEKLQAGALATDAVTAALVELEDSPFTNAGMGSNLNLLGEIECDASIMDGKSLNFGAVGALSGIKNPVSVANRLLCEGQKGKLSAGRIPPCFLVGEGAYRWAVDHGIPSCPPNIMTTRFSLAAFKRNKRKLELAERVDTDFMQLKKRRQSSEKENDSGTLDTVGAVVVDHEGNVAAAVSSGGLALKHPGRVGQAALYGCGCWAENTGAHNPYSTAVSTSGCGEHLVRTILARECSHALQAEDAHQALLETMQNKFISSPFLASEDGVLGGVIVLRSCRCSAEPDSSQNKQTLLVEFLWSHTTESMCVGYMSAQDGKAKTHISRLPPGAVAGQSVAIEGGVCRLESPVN
# Chain of UniProt P55851 (P55851 whole entry, looked up): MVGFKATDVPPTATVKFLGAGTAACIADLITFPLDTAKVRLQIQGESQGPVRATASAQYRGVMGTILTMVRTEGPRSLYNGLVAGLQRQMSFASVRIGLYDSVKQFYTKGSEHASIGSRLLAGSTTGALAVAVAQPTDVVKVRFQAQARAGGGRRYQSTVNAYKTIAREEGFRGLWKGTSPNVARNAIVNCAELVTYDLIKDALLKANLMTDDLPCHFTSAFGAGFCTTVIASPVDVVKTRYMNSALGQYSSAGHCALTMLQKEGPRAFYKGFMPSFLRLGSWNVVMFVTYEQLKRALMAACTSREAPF
# Chain of UniProt Q9H5L6 (Q9H5L6 whole entry, looked up): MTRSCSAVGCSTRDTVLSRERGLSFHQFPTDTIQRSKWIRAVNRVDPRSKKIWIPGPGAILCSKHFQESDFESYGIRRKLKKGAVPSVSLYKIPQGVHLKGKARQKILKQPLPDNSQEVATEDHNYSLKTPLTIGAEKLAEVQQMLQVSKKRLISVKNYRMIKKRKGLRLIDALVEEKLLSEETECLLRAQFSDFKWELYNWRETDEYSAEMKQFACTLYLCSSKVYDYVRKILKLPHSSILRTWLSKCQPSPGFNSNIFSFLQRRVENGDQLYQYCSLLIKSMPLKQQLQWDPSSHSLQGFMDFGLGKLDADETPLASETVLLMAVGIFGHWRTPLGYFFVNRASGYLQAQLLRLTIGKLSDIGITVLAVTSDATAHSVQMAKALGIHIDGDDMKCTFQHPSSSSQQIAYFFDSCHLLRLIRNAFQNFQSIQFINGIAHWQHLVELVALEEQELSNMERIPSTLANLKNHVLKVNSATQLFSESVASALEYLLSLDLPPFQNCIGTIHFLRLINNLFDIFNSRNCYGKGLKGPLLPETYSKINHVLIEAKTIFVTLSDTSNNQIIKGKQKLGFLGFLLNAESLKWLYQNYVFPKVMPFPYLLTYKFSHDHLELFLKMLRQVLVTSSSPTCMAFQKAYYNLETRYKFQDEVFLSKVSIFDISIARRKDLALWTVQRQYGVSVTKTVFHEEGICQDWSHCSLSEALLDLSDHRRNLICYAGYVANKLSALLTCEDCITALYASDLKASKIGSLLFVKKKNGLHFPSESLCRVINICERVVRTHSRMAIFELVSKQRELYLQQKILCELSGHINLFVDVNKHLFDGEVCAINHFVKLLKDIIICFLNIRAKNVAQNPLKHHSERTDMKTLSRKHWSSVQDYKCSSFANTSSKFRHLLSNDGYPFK
# Chain of UniProt Q8TD43 (Q8TD43 whole entry, looked up): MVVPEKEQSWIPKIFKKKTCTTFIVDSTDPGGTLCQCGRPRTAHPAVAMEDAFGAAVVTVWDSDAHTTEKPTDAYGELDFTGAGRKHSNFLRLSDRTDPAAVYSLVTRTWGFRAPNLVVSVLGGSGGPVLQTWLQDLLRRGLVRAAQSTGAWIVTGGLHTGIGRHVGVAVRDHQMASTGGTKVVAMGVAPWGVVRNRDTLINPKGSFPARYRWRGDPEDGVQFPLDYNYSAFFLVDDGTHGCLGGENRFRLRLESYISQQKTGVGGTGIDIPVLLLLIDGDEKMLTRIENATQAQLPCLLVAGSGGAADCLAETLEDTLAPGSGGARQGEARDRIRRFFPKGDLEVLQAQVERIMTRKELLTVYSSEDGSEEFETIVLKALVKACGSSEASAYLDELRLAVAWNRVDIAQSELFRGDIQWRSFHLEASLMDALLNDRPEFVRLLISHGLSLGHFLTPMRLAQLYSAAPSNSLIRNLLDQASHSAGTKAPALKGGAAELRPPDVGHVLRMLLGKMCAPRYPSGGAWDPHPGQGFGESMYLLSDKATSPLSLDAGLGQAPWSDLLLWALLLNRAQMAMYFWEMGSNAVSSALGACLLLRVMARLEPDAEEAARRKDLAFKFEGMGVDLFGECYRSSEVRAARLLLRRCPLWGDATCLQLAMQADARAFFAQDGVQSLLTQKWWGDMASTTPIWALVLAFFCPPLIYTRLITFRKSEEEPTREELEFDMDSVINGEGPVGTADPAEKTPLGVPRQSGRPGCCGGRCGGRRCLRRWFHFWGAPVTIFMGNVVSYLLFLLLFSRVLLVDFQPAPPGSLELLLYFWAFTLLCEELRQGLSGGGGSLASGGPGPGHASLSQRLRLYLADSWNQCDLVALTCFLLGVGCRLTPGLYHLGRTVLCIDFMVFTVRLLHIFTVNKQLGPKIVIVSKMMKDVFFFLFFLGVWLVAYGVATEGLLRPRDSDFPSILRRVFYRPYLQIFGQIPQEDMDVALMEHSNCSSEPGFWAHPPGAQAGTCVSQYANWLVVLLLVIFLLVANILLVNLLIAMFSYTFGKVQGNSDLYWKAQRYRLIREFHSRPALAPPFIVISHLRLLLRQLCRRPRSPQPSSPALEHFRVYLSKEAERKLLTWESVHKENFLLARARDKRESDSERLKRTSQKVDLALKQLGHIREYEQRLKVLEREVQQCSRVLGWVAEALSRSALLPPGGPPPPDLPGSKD
# Chain of UniProt Q96RT8 (Q96RT8 whole entry, looked up): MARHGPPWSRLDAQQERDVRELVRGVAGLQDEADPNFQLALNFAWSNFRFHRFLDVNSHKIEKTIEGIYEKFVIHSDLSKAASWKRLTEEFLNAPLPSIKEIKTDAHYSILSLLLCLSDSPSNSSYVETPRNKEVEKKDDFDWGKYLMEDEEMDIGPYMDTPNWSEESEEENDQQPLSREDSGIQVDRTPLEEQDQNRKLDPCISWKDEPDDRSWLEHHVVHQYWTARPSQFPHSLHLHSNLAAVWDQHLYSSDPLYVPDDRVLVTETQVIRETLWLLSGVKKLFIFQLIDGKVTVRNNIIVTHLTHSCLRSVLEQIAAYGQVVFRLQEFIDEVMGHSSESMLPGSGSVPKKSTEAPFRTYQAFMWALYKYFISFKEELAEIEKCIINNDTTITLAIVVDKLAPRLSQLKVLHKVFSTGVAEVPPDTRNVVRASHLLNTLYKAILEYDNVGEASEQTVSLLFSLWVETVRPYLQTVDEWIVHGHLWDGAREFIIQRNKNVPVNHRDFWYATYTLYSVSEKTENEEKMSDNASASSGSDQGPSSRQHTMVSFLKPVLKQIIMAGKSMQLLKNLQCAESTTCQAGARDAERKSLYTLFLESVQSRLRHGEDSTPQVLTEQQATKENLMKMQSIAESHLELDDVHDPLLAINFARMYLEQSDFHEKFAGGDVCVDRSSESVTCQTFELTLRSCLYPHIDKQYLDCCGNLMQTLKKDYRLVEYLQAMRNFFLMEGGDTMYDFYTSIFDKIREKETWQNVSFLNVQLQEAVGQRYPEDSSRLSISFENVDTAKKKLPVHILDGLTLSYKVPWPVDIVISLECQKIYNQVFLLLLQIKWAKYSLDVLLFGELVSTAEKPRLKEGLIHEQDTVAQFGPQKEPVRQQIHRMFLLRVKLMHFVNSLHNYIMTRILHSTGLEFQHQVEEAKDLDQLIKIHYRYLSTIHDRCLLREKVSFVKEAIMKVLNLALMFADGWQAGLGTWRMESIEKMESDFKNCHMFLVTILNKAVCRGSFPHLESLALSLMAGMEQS
# Chain of UniProt P15884 (P15884 whole entry, looked up): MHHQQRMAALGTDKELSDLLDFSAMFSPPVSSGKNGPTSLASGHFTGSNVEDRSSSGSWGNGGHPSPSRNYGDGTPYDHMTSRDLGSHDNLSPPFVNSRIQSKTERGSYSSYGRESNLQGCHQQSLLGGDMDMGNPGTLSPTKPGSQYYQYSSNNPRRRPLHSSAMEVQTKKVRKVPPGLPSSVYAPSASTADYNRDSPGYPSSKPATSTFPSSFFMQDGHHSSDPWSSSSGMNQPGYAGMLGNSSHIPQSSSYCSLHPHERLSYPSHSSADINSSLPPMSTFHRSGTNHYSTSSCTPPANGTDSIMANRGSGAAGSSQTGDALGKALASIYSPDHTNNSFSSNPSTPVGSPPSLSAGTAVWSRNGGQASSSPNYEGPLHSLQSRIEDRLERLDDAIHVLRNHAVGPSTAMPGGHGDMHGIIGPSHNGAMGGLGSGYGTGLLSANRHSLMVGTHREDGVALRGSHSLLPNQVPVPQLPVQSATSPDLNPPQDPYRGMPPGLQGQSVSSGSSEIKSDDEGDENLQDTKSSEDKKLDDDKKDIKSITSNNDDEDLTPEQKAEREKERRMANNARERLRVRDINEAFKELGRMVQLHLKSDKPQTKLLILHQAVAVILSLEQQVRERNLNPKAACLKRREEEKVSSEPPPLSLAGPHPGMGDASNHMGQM
# Chain of UniProt O60637 (O60637 whole entry, looked up): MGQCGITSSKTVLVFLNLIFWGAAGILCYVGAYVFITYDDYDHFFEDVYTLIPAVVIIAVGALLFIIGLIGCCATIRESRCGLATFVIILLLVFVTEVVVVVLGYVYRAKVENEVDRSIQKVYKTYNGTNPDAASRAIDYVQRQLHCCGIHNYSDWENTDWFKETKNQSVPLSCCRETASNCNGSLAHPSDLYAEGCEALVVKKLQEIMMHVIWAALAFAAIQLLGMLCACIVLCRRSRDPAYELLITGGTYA
# Chain of UniProt Q6P9G4 (Q6P9G4 whole entry, looked up): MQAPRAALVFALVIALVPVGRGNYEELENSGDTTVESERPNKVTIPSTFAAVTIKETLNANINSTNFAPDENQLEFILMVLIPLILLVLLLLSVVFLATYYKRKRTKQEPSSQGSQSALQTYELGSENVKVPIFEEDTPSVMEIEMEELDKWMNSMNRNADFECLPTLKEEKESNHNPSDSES
Target,log2 fold change (erlotinib),log2 fold change [1],log2 fold change [2],log2 fold change [3],log2 fold change [4],log2 fold change [5],log2 fold change [6],log2 fold change [7],log2 fold change (IRAK-1-4 Inhibitor I),log2 fold change [8],log2 fold change (ralimetinib),log2 fold change [9],log2 fold change [10],log2 fold change [11],log2 fold change [12],log2 fold change [13],log2 fold change [14],log2 fold change [15],log2 fold change (ibrutinib),log2 fold change [16]
TSPAN3 (UniProt O60637),0.002,0.012,0.058,-0.073,0,-0.135,0.006,0.032,0.091,0.008,-0.069,-0.025,0.05,-0.173,-0.099,0.135,-0.04,–,–,–
TRPM4 (UniProt Q8TD43),0.018,–,0.164,–,0.004,–,–,–,-0.152,–,-0.021,-0.063,-0.325,–,-0.055,0.05,–,-0.094,0.099,0.116
TMC1 (UniProt Q8TDI8),-0.028,-0.001,-0.007,0.013,-0.072,-0.071,-0.148,-0.081,0.099,-0.016,0.156,-0.185,0.204,-0.034,–,0.017,-0.045,–,–,-0.104
TUBGCP5 (UniProt Q96RT8),–,0.001,–,-0.026,0.013,0.01,-0.003,-0.043,-0.034,0.363,0.038,0.026,–,0.009,0.001,-0.049,-0.118,0.024,0.036,-0.007
THAP9 (UniProt Q9H5L6),–,0.019,–,-0.015,0.028,-0.042,-0.092,0.098,0.145,-0.061,-0.168,-0.332,–,–,-0.199,0.017,-0.087,0.01,0.038,0.234
TRIM3 (UniProt O75382),0.129,0.2,-0.909 (active),0.098,–,0.012,0,-0.265,–,-0.06,–,–,-0.09,–,–,–,0.048,–,–,–
TASP1 (UniProt Q9H6P5),-0.013,–,-0.017,–,-0.022,–,-0.062,0.092,0.055,0.04,-0.073,-0.062,0.028,0.089,-0.114,-0.012,0.067,-0.102,0.005,0.009
TCF3 (UniProt X6REB3),–,-0.006,–,-0.208,–,-0.192,–,–,–,–,–,–,–,–,–,–,–,–,–,–
UBN1 (UniProt Q9NPG3),–,0.032,–,-0.056,–,0.051,0,-0.023,–,0.015,–,–,–,–,0.03,–,0.081,–,–,0.066
TCF4 (UniProt P15884),–,–,–,–,0.005,–,0.234,-0.165,-0.152,-0.285,-0.069,0.005,–,0.007,-0.019,0.003,-0.035,–,–,-0.056
U2AF1L5 (UniProt P0DN76),-0.029,–,0.044,–,-0.066,–,0.109,-0.107,0.132,-0.047,-0.019,0.001,0.069,-0.008,-0.003,0.143,0.011,–,–,–
TMEM132A isoform 2 (UniProt Q24JP5),-0.031,–,-0.009,–,-0.064,–,0.042,0.068,0.101,0.676,0.065,-0.194,0.03,–,–,0.015,0.019,–,–,0.05
TM2D3 (UniProt Q9BRN9),0.104,–,-0.083,–,0.205,–,0.153,0.088,0.148,–,-0.14,-0.157,-0.201,–,–,0.07,–,-0.068,0.02,–
TGFBR1 isoform 2 (UniProt P36897),0.042,–,-0.069,–,–,–,0.14,-0.102,–,–,–,–,-0.032,–,-0.043,–,–,–,–,–
TPM3 isoform 3 (UniProt P06753),-0.074,-0.007,-0.076,-0.006,-0.033,0.08,0.084,-0.068,-0.016,0.066,0.145,0.093,-0.125,–,0.005,0.012,-0.032,–,–,-0.157
TCF20 (UniProt Q9UGU0),-0.04,–,-0.001,–,–,–,–,–,–,0.128,–,–,-0.317,–,-0.212,–,-0.166,0.039,-0.025,-0.004
TMEM154 (UniProt Q6P9G4),–,–,–,–,0.01,–,-0.096,0.108,0.019,–,-0.079,0.164,–,–,0.048,0.172,–,–,–,-0.052
UCP2 (UniProt P55851),–,0.217,–,-0.114,0.011,-0.025,–,–,-0.026,–,0.091,-0.081,–,0.073,–,-0.1,–,–,–,-0.045
"UBAP2, A0A0D9SFI5",–,–,–,–,–,–,–,–,–,–,–,–,–,–,–,–,–,–,–,0.035
UBR4 isoform 4 (UniProt Q5T4S7),0.121,-0.209,-0.073,-0.071,0.136,0.016,0.119,-0.094,0.097,0.131,-0.092,-0.201,0.111,–,0.331,-0.02,0.034,–,–,–
TEC (UniProt P42680),–,0.092,–,-0.051,–,-0.048,-0.024,-0.038,–,-0.096,–,–,–,-0.023,–,–,0.143,–,–,–
TLE3 (UniProt H0YL70),–,–,–,–,–,–,–,–,–,–,–,–,–,–,0.004,–,–,–,–,–
TMSB4X (UniProt P62328),0.079,–,0.084,–,0.002,–,0.018,0.085,-0.083,-0.03,0,-0.072,0.033,0.122,–,0.075,-0.064,-0.031,0.519,-0.025
